# Source: PubChem BioAssay AID1347426 (Functional Genomics Laboratory (NCATS/FGL), 2020)
# Screen size: about 31,000 sequences; about 1,400 (4.5%) were called active.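 How the source made its calls: active means median seed-adjusted z-score above 1 or below -1; inactive means the rest.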 The sample as a whole holds a higher share of actives than the screen did.
# Assay: Novel Modifiers of Survival Motor Neuron (SMN) Protein: Gene Identification via Genome-wide siRNA Screen;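 further: luminescence tracks full-length SMN protein made from the SMN2 reporter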
# Details: HEK293T SMN2-luciferase reporter, siRNA knockdown, 72 h; actives lie on both sides
# Summary of the method: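 Each of three siRNAs per gene is reverse-transfected (1 pmol) into reporter HEK293T cells whose luciferase output tracks SMN protein level. After 72 h culture, ONE-Glo luminescence is control-normalized, log10-transformed and MAD-standardized; Common Seed Analysis deprioritizes seed-driven hits.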
row,Sequence,median seed-adjusted z-score
1,CUGCCUUGAUGACACCAGATT against TRIM16,0.345 (inactive)
2,GCCUUGUCGAAUUCUGUCATT against FOXO3,-0.712 (inactive)
3,CAUGCACGGAGAGCCCAAATT against RPUSD3,0.303 (inactive)
4,AGACCUAGCAUGGACCAGATT against GUCY2E,0.61 (inactive)
5,CGGAAGGUGUAUGAACUGATT against ICAM1,0.345 (inactive)
6,CCUGAUGUCUUAUCUCAGATT against ZNF398,0.119 (inactive)
7,AGCCUGCGGUUUUCUGUAUTT against SYT12,-0.329 (inactive)
8,UCGUGUUCCUAGUCAUCUATT against TCIRG1,0.123 (inactive)
9,GCACAAGACGAACUCAGUATT against UBE2J2,-0.341 (inactive)
10,GCAUCGAGCAGGAACAGAATT against ATP2B2,1.37 (active)
11,AGCCUUUAGUGUCCGUUCATT against ZNF347,0 (inactive)
12,GGUUUGUGGUGGAAGAUUATT against PLCD3,0.228 (inactive)
13,GCAUUGUCUCUCUUAUGUUTT against SYVN1,-1.41 (active)
14,CGAGCUACACUGUCCACUUTT against CSGLCA-T,0.146 (inactive)
15,CAUCUACUGUCAUUAACCATT against ITIH5,-0.289 (inactive)
16,GGAAGGAGCUGUCACGCAATT against MED26,-1.86 (active)
17,AGAUCUCGUGGUUCUGGAATT against RPUSD1,0.327 (inactive)
18,GGCUCAAGUUCAACGAGUUTT against ARL4C,-0.61 (inactive)
19,GGAGCCUUGUUGAUCCUUATT against FRAP1,-1.02 (active)
20,GAGUUAAGGAGGUAGAUGATT against SNX5,-0.141 (inactive)
21,GCAACUCCAGCCUAAUUAATT against ZNF792,0 (inactive)
22,GGGCUGUGAUCUUGUCGAATT against AGMAT,-0.0269 (inactive)

row,Sequence,median seed-adjusted z-score
1,GCUAAACAGUUCGCAAGGATT against IGF2R,0.274 (inactive)
2,CCGUCUACGUGACCAUUGATT against ABCC1,0 (inactive)
3,GAUCACGUUUGACAACAAATT against MCOLN1,-0.522 (inactive)
4,UGACAUCCGUGACCUCUAATT against LHX9,0.157 (inactive)
5,GUGACCUUGUCAUUCCGUATT against RGS5,0 (inactive)
6,GCAAGGAUCAGUUUCCGGATT against RHOC,-0.579 (inactive)
7,AGUUCAUGCAAGAUCCAAUTT against BAT1,-1.49 (active)
8,GAAGAUAUGCAACAGCCUATT against UNC5B,-0.0207 (inactive)
9,GAAUUAGAGUUGAGGGUAATT against MYBPC1,0.295 (inactive)
10,GCAUCUGCGAUGUGAGGAATT against RYBP,0.831 (inactive)
11,GAAGCGCAGUCACCUGAAATT against PROC,-0.228 (inactive)
12,GGAGAACCAGUGGAAUUCATT against LIN28B,0.407 (inactive)
13,GGAUUCUAAGUACAGAGAATT against ZNF323,-0.319 (inactive)
14,GGAACAUUCCUGUGCAACATT against MTMR3,0.281 (inactive)
15,ACGAGUACAUCAACGAGUATT against ABCA2,-1.18 (active)
16,CAACUACACUGUCAACUACTT against DTX2,0.0597 (inactive)
17,GGGCCGUGCUGAUUGAGAATT against GPX2,-0.21 (inactive)
18,GGACCUAUGAGCAACGAAATT against ATP1A4,0.116 (inactive)
19,ACUACCUUCUCAUCAAGGATT against CCL19,0.0364 (inactive)
20,GCAGAGACACCUUGAAGUATT against GAD1,0.101 (inactive)
21,GACCUUACGAGGUUUCUAATT against TSNAX,0.514 (inactive)
22,GCAGGAUGCUGUCAACAUATT against PSMD4,1.46 (active)

row,Sequence,median seed-adjusted z-score
1,CCAUCUCCCUUGUGCUGCATT against NINJ1,-0.061 (inactive)
2,ACUCCAUCCUGAACCCUCATT against USP49,0.549 (inactive)
3,GGACAAGGGAUUAAUAGUATT against ARID1A,-1.14 (active)
4,GGCUCUUCAUGGACCUUCATT against GPR173,-0.147 (inactive)
5,CAGAUGCGGUUUAAACAGATT against TBC1D9B,-0.906 (inactive)
6,CAACAUUCAUGGACGGGAATT against SLC2A7,-0.0337 (inactive)
7,CAACAACACCUGUUGCUUUTT against RGS17,-0.627 (inactive)
8,GAACGAGCUGGAUCCAUUATT against ARSF,0.111 (inactive)
9,CUAGCAACAUGGACAUAUUTT against STS,-0.392 (inactive)
10,CGAACCUAAUGCUCAACAATT against PREX2,-0.0625 (inactive)
11,ACAUCGUUGUGGUCAAGGUTT against ADAMTS15,0.765 (inactive)
12,GACAUCGCAUGGUACAAGATT against NFASC,0.594 (inactive)
13,CGUUAUUGCCUGUUUGGAATT against GUCY1A2,-0.186 (inactive)
14,GCAAGUAUUUUGACAAGGUTT against KIF7,0.0274 (inactive)
15,GCCUACAUGUUUCUGCUGATT against RHO,-0.267 (inactive)
16,GGGAGUAUAUUUUGAUGAATT against RARS2,-0.0247 (inactive)
17,CAGCUGAUGCGGACCAAGATT against RASSF4,0.29 (inactive)
18,GUACUUCAGUGGAGUGAAATT against CDKL1,-0.28 (inactive)
19,CAAACUAUCUCUGAAAAUATT against TRYX3,2.3 (active)
20,GUGUCUCAGGGAUAGGUAATT against MICAL2,-0.0224 (inactive)
21,CACUGACACUUACAAUGAATT against UGT3A1,0.864 (inactive)
22,UCCUCUAAAAAUUACAGUATT against TUBB2A,1.03 (active)

row,Sequence,median seed-adjusted z-score
1,GGAGAGAGGUCCAGUCUGATT against BIRC7,-1.44 (active)
2,UCAUCUUAAAGGACCGAUATT against SEC11B,1.04 (active)
3,GAAUGACCAGAGACAUCUATT against INSR,0.172 (inactive)
4,AGAAUCGUGUGGAAAAAGATT against PARK7,-0.357 (inactive)
5,AGCUAACAGCGGCUCAAGATT against NR1H2,0.069 (inactive)
6,GGAACUACCAUGCAGGCUATT against ATP6V0B,0 (inactive)
7,GGAAAGUUGAUUUUUAUGATT against MS4A6E,-0.341 (inactive)
8,GAACCAACUCGGAUAUUGUTT against MEF2A,-0.0658 (inactive)
9,GUGAAGAUGUGGUCCUGAATT against PTK2B,1.71 (active)
10,GCCGAGUCAGUAUCUAUGATT against STARD13,-0.0337 (inactive)
11,GAAUCUGUCAGGAAUGACATT against RARB,0.409 (inactive)
12,UGCUCAGCAGUACAACGUATT against SYN1,-0.458 (inactive)
13,CAACUGCUAGCUGAACGAATT against ITIH2,0.262 (inactive)
14,CAGUGCACAGUGAAACCAATT against ADAM11,0.102 (inactive)
15,GGAGAGCAAUACAUCAUCATT against GLRX2,-0.244 (inactive)
16,CAAAUUGCCUCGUCAAAGATT against DNTT,0.316 (inactive)
17,CCAUCAACAUCGCAGAUGATT against ABHD11,-0.189 (inactive)
18,CGGCUAGAAGAGGAACAGATT against LSG1,1.31 (active)
19,CCUUGCAACAUGUUCGUGATT against KRIT1,-0.447 (inactive)
20,GCAUUGACUGGUCCUAUGATT against CPA2,0.0374 (inactive)
21,GCAAAAUGAUCAUUAAUGATT against EIF3C,0.56 (inactive)
22,GGUCUAGCCUUACACCUCATT against RAB3GAP2,0.0583 (inactive)

row,Sequence,median seed-adjusted z-score
1,CCACUGAAUAUGUGCAGAATT against FBP2,0 (inactive)
2,AACUGGGAAUUGAGAGGUATT against SOX12,0.478 (inactive)
3,CUGAGAUACUGCAAGCUGATT against IL5RA,-0.357 (inactive)
4,CCAUCUCUUUGGUAGUACUTT against TBC1D23,0.0932 (inactive)
5,CGAAAGAGGCAAAUAUGAATT against CBX3,-0.893 (inactive)
6,CCGGAGAUGGAUGAAUCUATT against ICAM5,-1 (active)
7,CAAGCUACGUAGAGAUCUATT against KIFC1,0.0417 (inactive)
8,GGUUCACGGUUCAAAAUCATT against SLC25A24,-0.0384 (inactive)
9,CUGGAAGUGUUAUUCCUAATT against FOXD4L1,0.271 (inactive)
10,GGAGUUCUGUAACUCACUUTT against SLC38A2,-1.04 (active)
11,GGUCAAAGAGUUAUAGAUUTT against MKKS,1.03 (active)
12,CAGGCACAGUUGCCGAUUATT against CD247,-0.522 (inactive)
13,ACAGUGUGGUUCUUCAUUUTT against C1QL3,-0.276 (inactive)
14,CCUUAUCCGAGAAUACAUUTT against TUBAL3,1.05 (active)
15,AGAGGAUCCUGAACUCCAATT against MYO19,0.0987 (inactive)
16,CCAGGUGUAUUCAAUGGAATT against FMO3,-0.0769 (inactive)
17,GACUGGUUAUUACGUCUUATT against SYNJ1,0 (inactive)
18,CAUCCAACGACAAUCUAUATT against ATP1A2,0.248 (inactive)
19,GACUUGAGCUAAAUGGUCATT against SIAH1,1.5 (active)
20,GCUCCAAUGUCUACAGAAATT against MRGPRE,-0.65 (inactive)
21,GGAGGGCAUUGUCACUAAATT against MCM3,0.339 (inactive)
